# Bioassay records deposited in PubChem BioAssay by National Center for Advancing Translational Sciences (NCATS).
# Only some compounds are listed: those with a hit (about 12% of all), similar ones and a draw of the others.
# Sm TGR inh: qHTS Assay for the Inhibitors of Schistosoma Mansoni Peroxiredoxins. purified TGR, DTNB reduction, TNB absorbance 405 nm. Potency, µM (highest dose often 114 µM), without a hit: top-dose activity change, negative = inhibition, usual class: inhibitors. 3% of 360,000 active. AID 485364, 2010; active = well fitted inhibition curve with a large enough effect; inconclusive = small, poorly fitted or top-dose-only effect; inactive = no such curve, though single readings can be large or run the other way; also: potency is read from the fitted curve at half-maximal effect; % is scaled to controls: 0 for no effect and ±100 for the full control effect; nearly all actives have a fitted effect of over 60% in size
#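 First, TGR (20 nM dispensed) and NADPH were mixed with compound. Second, a 15 min room-temperature incubation followed. Third, further NADPH and then DTNB were added to start the reaction. Finally, TNB absorbance was monitored kinetically.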
# CHX counter: Cycloheximide Counterscreen for Small Molecule Inhibitors of Shiga Toxin | max response, % | 12% of 300,000 active | cell reporter, cycloheximide protein synthesis inhibition counterscreen; in the data active = max response mostly above about 13%, no sharp cut-off; inactive = mostly below about 14%; also: read at 38.3 µM for the half of the compounds with a filed dose; 0% is about no effect
# Shiga toxin inh: A qHTS for Small Molecule Inhibitors of Shiga Toxin. Vero cells, Shiga toxin protein synthesis inhibition reporter. inhibition, % at 38.7 µM. 9.2% of 290,000 active; in the data active = inhibition mostly above about 28%, no sharp cut-off; inactive = mostly below about 43%; also: 0% is about no effect
# FMDV antiviral: High Throughput Screening for Foot and Mouth Disease Virus Antivirals | FMDV antiviral cell-based qHTS | Potency, µM (highest dose often 57.9 µM), for inactives: top-dose activity change, negative = inhibition, actives largely listed as inhibitors | 1.2% of 410,000 active; calls by dose curve; tested in HEK293T cells; also: read-out not given here; potency is read from the fitted curve at half-maximal effect; % is scaled to controls: 0 for no effect and ±100 for the full control effect; nearly all actives have a fitted effect of over 45% in size
# An asterisk follows results filed as active; i = inactive; ? = inconclusive; . = not tested or not shown; [ ] = another dose, or the depositor's remark.
SMILES,Sm TGR inh,CHX counter,Shiga toxin inh,FMDV antiviral
Cc1ccccc1C1CC(=O)Oc2ccc(O)cc21 (stereo not given),.,-3,i,.
CC(C)C[C@H](NC(=O)[C@H](Cc1ccccc1)NC(=O)[C@H](Cc1ccccc1)NC(=O)[C@@H](N)CO)C(=O)N[C@@H](CCCN=C(N)N)C(=O)N[C@@H](CC(N)=O)C(=O)O,.,-8,-5,.
CCS(=O)(=O)N1CCN(C(=O)c2ccco2)CC1,35%,0,-17,.
Cc1nc(NC(=O)CN2CCN(c3ccccc3F)CC2)sc1C(=O)N(C)C,1%,-1,7,-7%
O=C(CN1C(=O)S/C(=C\C=C\c2ccccc2)C1=O)NC1CCS(=O)(=O)C1 (stereo not given),?,48*,46*,11%
CCCCNC(=O)c1nn2cc(Br)cnc2c1Br,3%,23*,22,25%
C/C(=N\NS(=O)(=O)c1ccc(Cl)c([N+](=O)[O-])c1)c1cc2ccccc2o1,50µM*,1,-11,22%
Cc1ccc(-c2nc(SCC(=O)NCc3ccco3)c3c(=O)n(C)c(=O)n(C)c3n2)cc1,7%,.,.,-48%
c1ccc(-c2nnc(C3CC(c4cccnc4)=NO3)o2)cc1 (stereo not given),-5%,15*,20,-3%
O=C(/C=C/c1ccco1)Nc1cccc(C(=O)Nc2ccccc2C(=O)O)c1,4µM*,-1,-6,2%
NS(=O)(=O)c1ccc(N/C=C/C(=O)c2ccc(Br)cc2)cc1,-14%,61*,77*,20%
CCN(CC1CCCO1)C(=O)c1cc(COc2cc(C)c(Cl)c(C)c2)on1 (stereo not given),-19%,44*,73*,27%
Cn1c(=O)c2c(nc(NCc3ccco3)n2CCc2ccccc2)n(C)c1=O,-21%,-8,1,20µM*
COC(=O)CNC(=O)CCc1nnc(C2(c3ccc(Cl)cc3)CCC2)o1,0%,45*,39*,39%
Cc1cccc(CSCc2ccc(C(=O)O)o2)c1,50µM*,16*,25,21%
COc1ccc(OCc2cc(C(=O)N3CCCC(OC)C3)no2)c2ccccc12 (stereo not given),-12%,50*,92*,54%
COc1ccc(-c2cc(C(=O)N3CCN(c4ccccc4O)CC3)c3ccccc3n2)cc1,-17%,.,.,29%
COC(=O)N/N=C/c1ccccc1Cl,6%,9,21,-5%
CC1CCc2sc3nc(NCc4ccco4)n4ncnc4c3c2C1 (stereo not given),0%[11.4 µM],11,17,-10%
COc1ccc2c(OC)cc(-c3ccccc3)nc2c1,7%,-1,12,-12%
COc1cc(OC)cc(C(=O)N[C@H](C(=O)Nc2nc3c(s2)CCCC3)C(C)C)c1,5%,13,28,16%
CN(C(=O)Nc1cccc([N+](=O)[O-])c1)c1ccccc1,.,.,.,-5%
COc1ccc(C2NC(=O)NC(C)=C2C(=O)Nc2cc(C)cc(C)c2)c(OC)c1 (stereo not given),-15%,.,.,-15%
CC(C)OC(=O)c1cn(-c2ccccc2)nc1-c1ccco1,5µM*,1,-6,?
CC(C)Oc1ccc(CCNC(=O)C2CCC(=O)N(Cc3cccc(F)c3)C2)cc1 (stereo not given),-2%,55*,54,26%
SMILES,Sm TGR inh,CHX counter,Shiga toxin inh,FMDV antiviral
CCn1cc(C(=O)NCc2ccco2)c(=O)c2cc(S(=O)(=O)N3CCc4ccccc4C3)ccc21,14µM*,2,-10,-9%
CN(C)C(=S)SCC(=O)Nc1ccc(Cl)cc1Cl,-1%,24*,110*,31%
CC(=O)Nc1sc(N/N=C\c2ccccc2Cl)nc1-c1cccs1,-9%,73*,82*,20%
Cc1csc(NC(=O)c2ccc(C)c([N+](=O)[O-])c2)n1,-15%,42*,45,-48%
O=C(Nc1nc2ccccc2s1)c1ccc(S(=O)(=O)N2CCCC2)cc1,-1%,.,.,11%
c1ccc(SCc2nc(-c3ccncc3)no2)cc1,0%,44*,84*,.
CN(C)c1ncc2nc(-c3cccs3)c(=O)n(C[C@H]3CCCO3)c2n1,.,.,.,22%
Cc1cc(/C=C(\C#N)C(=O)NCc2cccs2)c(C)n1-c1ccccc1F,7%,52*,80*,0%
COc1cccc(C(=O)N2CCC(N3CCN(Cc4ccc(F)cc4)C(=O)C3=O)CC2)c1,12%,.,.,-1%
Cc1ccc(NC(=O)c2ccc(F)cc2F)cc1NS(C)(=O)=O,18%,8,61*,17%
Cc1ccc(C(=O)N/N=C\c2sccc2C)cn1,4%,34*,73*,59%
Cc1nn2c(=O)c(NC(=O)c3ccc(Cl)cc3)cnc2s1,1%,36*,52*,8%
Cc1cccc(NC(=O)c2ccc3c(Cl)c4c(nc3c2)CCCC4)n1,-23%,23,31,-19%
COc1ccc(NC(=O)CC2C(=O)N(c3ccccc3)C(=O)N2CCc2sccc2C)cc1 (stereo not given),8%,.,.,9%
CN(C)Cc1c(O)ccc2occ(C(=O)c3ccc(F)cc3)c12,-2%,3,6,8%
COC(=O)C(C)(C)ONC(=O)Nc1ccc(C)cc1,-2%,21*,43*,26%
COc1cc(OC)cc(C(=O)Nc2cc(-c3nc4cc(Cl)ccc4o3)ccc2Cl)c1,2%,.,.,68%
O=C(CCS(=O)(=O)Cc1ccccc1F)N1CCc2ccccc2C1,-31%,1,16,-17%
COc1ccc(CN2C(=O)NC(=O)/C(=C\c3ccco3)C2=O)cc1,?,1,21,-29%
COc1ccc(N2C(=O)C3C(C2=O)C(C(=O)c2ccc(Cl)cc2)N2CCCC32)cc1 (stereo not given),25µM*,34*,90*,?
N[C@@]1(C(=O)O)CO[C@H]2[C@H](C(=O)O)[C@H]21,.,-5,2,2%
CC(=O)c1ccc2c(c1)Nc1ccccc1S2,-1%,11,24,0%
O=C(O)C1CC(c2ccccc2)=NO1 (stereo not given),-4%,-1,-7,-10%
CCc1nnc(NC(=O)c2ccc3ncsc3c2)s1,1%,18*,47*,38%
COc1cccc(CNC(=O)NCc2noc3ccc(C)cc23)c1,0%,.,.,-5%
SMILES,Sm TGR inh,CHX counter,Shiga toxin inh,FMDV antiviral
CN(C)C(=O)N1CCN(c2nc(-c3ccccc3)cs2)CC1,-4%,35*,52*,18%
O=C(/C=C/c1cccc([N+](=O)[O-])c1)OCC(=O)c1ccccc1,.,-5,-3,0%
O=C(Cc1ccccc1)Nc1ccc(NC(=O)c2ccco2)cc1,0%,18*,51*,22%
COc1cc(=O)n2c(c1C(=O)NCc1ccco1)CCN(Cc1c(F)cccc1F)CC2,.,.,.,-17%
CCOC(=O)c1c(NC(=O)c2nc(S(C)(=O)=O)ncc2Cl)sc(C(C)=O)c1C,2.2µM*,.,.,?
Cc1nc(-c2ccc(C(=O)Nc3cccc(Br)c3)cc2)cs1,2%,33*,56*,-40%
CCC1CN(S(=O)(=O)c2cc(-c3cc(C)no3)ccc2C)c2cc(Cl)ccc2O1 (stereo not given),5%,.,.,-17%
COc1cccc(-c2nc(N3CCNCC3)c3ccccc3n2)c1,.,.,.,9%
O=S(=O)(Nc1ccc(F)cc1F)c1ccc(Br)s1,-6%,.,.,31%
Cc1cccc(N2CCN(S(=O)(=O)c3ccc(F)c(C(=O)Nc4ccc(C(C)C)cc4)c3)CC2)c1C,10%,.,.,-2%
CCn1cc(C(=O)NCCCOC(C)C)c(=O)c2cc(S(=O)(=O)N3CCc4ccccc4C3)ccc21,6%,.,.,2%
